DRD3 antagonist – antagonists of human D3 dopamine receptor; AID 652054; max response, negative = inhibition, %; hit rate 2.5% among 360,000; D3R cells, DiscoveRx beta-arrestin luminescence, antagonist mode; active compounds read low; P35462; in the data active means max response below about -50%; inconclusive means no clear call, values can overlap the other calls; further: on the % scale 0 is the no-effect control and ±100 the full control effect
Target sequence (P35462 whole entry, looked up): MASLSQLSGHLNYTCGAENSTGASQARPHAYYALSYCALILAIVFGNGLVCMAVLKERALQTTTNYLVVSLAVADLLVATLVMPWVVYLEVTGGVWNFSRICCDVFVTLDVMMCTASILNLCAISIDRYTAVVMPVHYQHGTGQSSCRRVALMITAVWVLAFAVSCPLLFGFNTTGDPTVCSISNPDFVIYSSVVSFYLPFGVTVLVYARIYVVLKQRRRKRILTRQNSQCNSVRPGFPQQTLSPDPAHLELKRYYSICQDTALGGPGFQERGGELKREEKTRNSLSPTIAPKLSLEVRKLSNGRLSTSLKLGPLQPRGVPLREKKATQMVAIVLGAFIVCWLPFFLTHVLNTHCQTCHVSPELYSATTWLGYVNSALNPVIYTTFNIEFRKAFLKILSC
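Cells plated overnight at 1500 cells/well, then exposed to library compounds with dopamine controls for 90 minutes at 37 degrees C. DiscoveRx reagent added for 30–60 minutes at room temperature; luminescence read, quantitative HTS format.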
D1 potentiator – enhances dopamine response at the human D1 receptor; P21728; HEK293 TREx D1 cells, calcium flux, dopamine EC20 potentiation; potentiation, % at 10 µM; hit rate 0.036% among 360,000; in the data active means potentiation above about 30%; further: 0% is about no effect
D3 ag – agonists of human D3 dopamine receptor | P35462 | D3R DiscoveRx beta-arrestin cells, luminescence, 90 min | max activation, % | AID 652048 | hit rate 0.58% among 410,000; in the data active means max activation above about 30%; further: 0% is about no effect
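Cells at 1500/well, incubated overnight, then treated with pinned compounds (dopamine as control) for 90 min at 37 degrees C. DiscoveRx reagent added for 30 - 60 minutes at room temperature; luminescence read.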
D1 agonist – activates the human D1 dopamine receptor; P21728; HEK293 T-REx D1 cells, calcium flux, agonist mode; activation, % at 2 µM; hit rate 1% among 360,000; in the data active means activation above about 30%; further: 0% is about no effect
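Agonism was scored from calcium flux recorded over 180 s (1 read/s) after pintool compound addition, following a 10-cycle baseline. Cells were inducible force-coupled HEK293 TREx D1, plated overnight at 30 C and loaded with no-wash calcium dye.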
Chronic BCR inh – blocks chronic active B-cell receptor signaling | ABC-DLBCL IkBa-CBG/CBR reporter, luminescence ratio, 4 h | Potency, µM (top dose mostly 46.1 µM), inactives show top-dose activity change, negative = inhibition, hits mostly inhibitors | hit rate 0.05% among 340,000; active means well fitted inhibition curve with a large enough effect in the signal ratio, with a control signal flat, not every such curve was filed as active; inconclusive means small, poorly fitted or top-dose-only effect, or effect the other way, or a change in a side signal; the % refers to the signal ratio;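 further: potency means the concentration at half of the fitted maximal effect; plate controls were basal doxycycline-induced cells for no effect and cells given 10 µM MG132 for full effect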
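Cell line TMD8 (human ABC DLBCL), stably expressing tet-inducible CBG68-IkBa fusion and CBR; IMDM/0.5% FBS; cpd up to 46 uM; dox induction, 4 h, 37C/5% CO2; dual luminescence; green/red ratio; MG132 control.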
D1 antagonist – blocks dopamine activation of the human D1 receptor | HEK293 TREx D1 cells, calcium flux, dopamine EC80; active compounds read low | activity change, negative = inhibition, % at 10 µM | hit rate 3.2% among 360,000 | AID 504652; in the data active means activity change below about -30%; further: on the % scale 0 is the no-effect control and ±100 the full control effect
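Inducible Hek293 Trex D1 cells (tetracycline, overnight, 30 C). Calcium dye 30–90 min RT. Antagonist mode: EC80 dopamine added after 180 s compound read.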
An asterisk follows results filed as active; ? = inconclusive; nt = not tested or not shown. This is a sample that favours compounds with a hit; in the whole collection about 6% have one here.

SMILES	DRD3 antagonist	D1 potentiator	D3 ag	D1 agonist	Chronic BCR inh	D1 antagonist
Cc1nn(-c2ccccc2)c2nc(C3CC3)cc(C(=O)Nc3ccccc3F)c12	nt	-7	3	8	nt	-6
Cc1ccc(S(=O)(=O)C2(C(=O)Nc3ccc(Br)cc3)CC2)cc1	4	-2	-8	-1	-2%	-3
Cc1ccc(C(=O)COC(=O)c2ccncc2)cc1[N+](=O)[O-]	-92*	-2	-6	4	4%	3
Cc1nc2ccc(NC(=O)c3ccc(S(=O)(=O)N(C)c4ccccc4)cc3)cc2s1	24	-4	-21	9	?	-35*
Cc1c(C(=O)N2CCCCC2)c(S(=O)(=O)N2CCN(c3ccc(F)cc3)CC2)c(C)n1C	-12	-9	2	-1	4%	-15
c1ccc2c(c1)CCN(CCCNc1nc3ccccc3n3cnnc13)C2	-109*	-4	-20	1	1%	-2
CCCCCCCCCCCCCCCC(=O)OC[C@H](O)[C@H]1OC(=O)C(O)=C1O	nt	nt	-15	nt	nt	nt
CCOC(=O)/C(C#N)=C(C)/C=C1\Sc2ccccc2N1CC	109	-6	6	45*	9%	10
Cc1ccc(CNC(=O)Cn2ccn(-c3ccc(C)c(C)c3)c(=O)c2=O)cc1	nt	-5	20	4	nt	-11
CC(C)C(=O)Nc1cccc(NC(=O)c2cc3ccccc3o2)c1	4	-9	-3	0	?	-30*
CCOC(=O)c1cc2c(=O)n3ccccc3nc2n(C(C)C)c1=NC(=O)C(C)(C)Oc1ccc(Cl)cc1	nt	-1	7	-1	nt	-40*
Cc1ccc(C(=O)Nc2ccccc2C(=O)O)cc1S(=O)(=O)N1CCCCCC1	nt	-4	17	-3	nt	21
N#Cc1c(NC(=O)CN2C(=O)c3ccccc3C2=O)oc(-c2ccccc2)c1-c1ccccc1	?	nt	-17	nt	nt	nt
COCCC(=O)N1CCCC(CCC(=O)NCc2ccc(F)c(F)c2)C1 (centres undefined)	-21	-1	-10	0	3%	-2
C[C@H]1CN([C@@H](C)CO)S(=O)(=O)c2ccc(Br)cc2O[C@H]1CN(C)C(=O)CCN1CCCCC1	12	nt	-1	nt	nt	nt
S=C1NCCc2ccc(Cl)cc2C1c1ccccc1 (centres undefined)	-62*	-6	-3	5	-5%	3
CS(=O)(=O)c1ccc(C(=O)OCC(=O)Nc2cccnc2Cl)cc1[N+](=O)[O-]	-68*	nt	-22	nt	?	nt
CC(NCc1ccc(-c2ccccc2)cc1)C(O)c1ccccc1 (centres undefined)	4	-4	-8	200*	?	56
C/C(N)=C(/C#N)C(=O)CSc1nnc(-c2ccc(OC(F)F)cc2)o1	2	-7	1	4	?	-37*
CN1CCN(S(=O)(=O)c2ccc(SCCOc3ccc(Cl)cc3)nc2)CC1	6	-15	-2	14	3%	-44*
CCc1nc2c(OCc3ccc(Cl)cc3)cccn2c1N(C=O)Cc1ccc(OC)cc1	7	nt	6	nt	nt	nt
CCOC(=O)c1sc2nc(C)nc(NCc3ccccc3OC)c2c1C	69	2	33*	9	1%	-8
O=C(COC(=O)c1ccc(Cl)nc1)NCc1ccc(F)cc1	-50*	nt	-8	nt	3%	nt
CC(CN1CCN(CCOCCO)CC1)CN1c2ccccc2Sc2ccc(Cl)cc21 (centres undefined)	-117*	nt	-7	nt	nt	nt
Cc1ccc(C(=O)NNC(=O)CSc2nnc(-c3ccncc3)n2C)cc1	-75*	4	-8	1	-2%	-5
SMILES	DRD3 antagonist	D1 potentiator	D3 ag	D1 agonist	Chronic BCR inh	D1 antagonist
COCCCNC(=O)Cn1c(=O)nc(-c2ccccc2)c2ccccc21	nt	-1	-2	-1	nt	-3
O=S(=O)(c1cccc(S(=O)(=O)N2CCCC2)c1)c1cccc(S(=O)(=O)N2CCCC2)c1	20	-2	4	3	-2%	-2
CCC1C2CN(C(C)=O)CC=C2C(C#N)=C(N)C1(C#N)C#N (centres undefined)	?	-11	-8	2	4%	-1
COc1cc(/C=C(/C(=O)O)c2ccc(-c3ccccc3)cc2)cc(OC)c1OC	2	-8	2	-3	?	-42*
COc1ccc(NC(=O)C(=O)NCCN2CCN(C(=O)c3ccco3)CC2)cc1	9	-2	56*	-2	10%	25
CCOC(=O)C1CCN(c2c(C(=O)c3ccc(OC)cc3)cnc3ccccc23)CC1	nt	-5	-13	1	nt	12
COc1ccc(C(=O)NCC(c2cccnc2)N2CCc3ccccc32)cc1 (centres undefined)	nt	-2	-8	0	nt	-15
Cc1ccc(C(=O)NCC(=O)N2CCC(Cc3ccccc3)CC2)cc1	6	-2	2	9	1%	-36*
CCc1ccc(N2CCn3c2nc2c3c(=O)n(Cc3ccc(F)cc3)c(=O)n2C)cc1	nt	-6	11	11	nt	-46*
CCC1CCc2nc3sc(C(=O)Nc4ccc(F)cc4F)c(N)c3cc2C1 (centres undefined)	nt	3	-6	1	nt	1
Brc1cccc(CN2CCN(c3ncccn3)CC2)c1	-13	3	4	3	?	-8
COc1ccc2nc(NC(=O)C3CCCN3S(=O)(=O)c3ccc(C)cc3)sc2c1 (centres undefined)	-71*	-5	0	2	?	0
COc1cccc(Cn2ncc3c4sc(C)cc4n(C)c3c2=O)c1	nt	-5	nt	7	nt	10
Cn1cc(CCNCc2cn[nH]c2-c2ccc(-c3ccccc3)cc2)cn1	-7	-6	-11	2	0%	0
CCOc1ccc(-c2cc(NC(=O)c3ccc(C)cc3)c(C(=O)OC)s2)cc1	nt	-1	-5	3	nt	2
COc1ccccc1Cc1c(-c2cccc(Br)c2)nc2ccc(Br)cn12	-20	nt	-4	nt	nt	nt
O=C(/C=C/c1c(Cl)cccc1Cl)N1CCOCC1	-15	-1	2	0	?	9
Cc1cccc(C)c1OCc1nnc(SCC(=O)Nc2ccc(N3CCOCC3)cc2)o1	1	nt	2	41*	-2%	9
C#CCNC(=O)C1=C[C@@H](c2ccc(C(F)(F)F)cc2)C[C@@H](OCCCCO)O1	-52*	6	-2	-3	?	12
Cc1ccccc1S(=O)(=O)NC(=O)C1(C)CCN1C(=O)c1cccc(F)c1 (centres undefined)	14	nt	5	nt	nt	nt
C=CCn1c(Cc2ccccc2)nc2c(cnn2-c2ccccc2)c1=O	30	-9	39*	5	-1%	-29

Compound activity as filed in PubChem BioAssay.
